BRCA1 expr act: qHTS Assay to Identify Small Molecule Activators of BRCA1 Expression. MCF7-BRCA1-FFLuc reporter, luminescence, 48 h; response scale: scaled: vehicle 0%, 10 µM genistein 100%. hit rate 1.1% among 380,000. Potency, µM (titrated, usually from 46.1 µM), usual class: activators; further: nearly all actives have a fitted effect of over 80% in size
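MCF7-BRCA1-FFLuc, 2000 cells/well; 2 h attach, 37 °C/5% CO2; compound 48 h; luciferase substrate 15 min; luminescence end-point. Norm. to genistein 10 microM max activation and DMSO; concentration-response curves fitted.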
Chronic BCR inh: qHTS Assay to Find Inhibitors of Chronic Active B-Cell Receptor Signaling; ABC-DLBCL IkBa-CBG/CBR reporter, luminescence ratio, 4 h; Potency, µM (highest dose often 46.1 µM), most hits filed as inhibitors; hit rate 0.05% among 340,000; active means well fitted inhibition curve with a large enough effect in the signal ratio, with a control signal flat, not every such curve was filed as active; inconclusive means small, poorly fitted or top-dose-only effect, or effect the other way, or a change in a side signal; the % refers to the signal ratio
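TMD8 ABC-DLBCL cells carrying doxycycline-inducible green luciferase fused to IkappaBalpha plus unfused red luciferase were exposed to compounds (up to 46 uM) for 4 hrs at 37C. Activity came from the overlap-corrected green/red luminescence ratio.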
Nrf2 activator: qHTS of Nrf2 Activators | AREc32 ARE-luciferase reporter (MCF7-derived line), luminescence, 24 h | Potency, µM (top dose mostly 46.1 µM), most hits filed as activators | hit rate 0.31% among 410,000 | AID 624171, 2012; further: nearly all actives have a fitted effect of over 65% in size
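ARE activation measured as luciferase luminescence (Steady-Glo, 30 min RT) in AREc32_Fluc cells after 24 hr compound exposure at 37 deg C, 5% CO2; cells seeded overnight at 1000/well in OPTI-MEM, 5% FBS.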
Integrin act MD: qHTS for Activators of Integrin-Mediated Alleviation for Muscular Dystrophy | alpha7betagal myoblasts, beta-gal FDG fluorescence, 48 h | Potency, µM (series often up to 38.3 µM), most hits filed as activators | hit rate 0.064% among 350,000; further: nearly all actives have a fitted effect of over 60% in size
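Alpha7betagal+/- myoblasts (passage 13) were plated 16-24 hr, then exposed to compounds (1:260 dilution of DMSO stock) for 48 hours at 37C. After MPER lysis, β-galactosidase reporter activity was read as FDG fluorescence (ex 480/em 540) after 30 minutes.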
IL2 activator: qHTS of IL-2 Activators | IL-2 activation reporter assay, cell-based qHTS; stimulated with anti-CD3/CD4/CD28 beads; in transgenic mouse T cells | activation, % (series mostly up to about 46 µM) | hit rate 0.065% among 360,000 | AID 652025, 2013; in the data active means activation above about 50%; inconclusive means mostly about 30% to 49%
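Screening format: compound pinned onto unstimulated transgenic mouse T cells, 60 min incubation, then anti-CD3/anti-CD4/anti-CD28 bead stimulation for 18 hours at 37 degrees C, followed by EGFP and DsRed detection.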
N370S GC: qHTS Assay for Inhibitors and Activators of N370S glucocerebrosidase as a Potential Chaperone Treatment of Gaucher Disease | Potency, µM (titrated, usually from 59.4 µM), actives largely listed as inhibitors | hit rate 0.092% among 330,000 | Lysosomal acid glucosylceramidase (Homo sapiens), P04062 | N370S GC spleen homogenate, 4MU-glucoside fluorescence
Hits are given with their value; i = inactive; ? = inconclusive; nt = not tested or not shown; [ ] = dose if it differs, or a comment. A selection: hits, their analogues and other compounds. The true share with any hit is near 1.4%. Unless noted, the call rests on the fitted dose curve; in most records, active means well fitted curve in the direction sought with a large enough effect; inconclusive means small, poorly fitted or top-dose-only effect, or another doubt; inactive means no such curve, though single readings can be large; an effect the other way counts as inactive or inconclusive.

SMILES | BRCA1 expr act | Chronic BCR inh | Nrf2 activator | Integrin act MD | IL2 activator | N370S GC
COc1cccc(NC(=O)Nc2cccc(C)n2)c1 | 13µM | i | i | ? | i | i
CN1CCC(=O)N(C(CSc2ccc(Br)cc2)c2ccccc2)CC1 (centres undefined) | nt | nt | nt | nt | nt | i
O=C(O)CCC(=O)Nc1ccccc1C(=O)NCCc1ccccc1 | 8.9µM | i | i | i | i | i
CC(=O)c1ccc(OCC(O)Cn2nnc3ccccc32)cc1 (centres undefined) | ? | ? | i | i | i | i
Cc1ccc2c(cnn2C(=O)CCCC(=O)NCc2ccc(F)cc2)c1 | i | ? | i | i | i | i
N/C(=N\OC(=O)c1ccccc1Cl)c1ccccn1 | i | ? | ? | i | i | i
CCN(CC)c1ccc(/C=C(/C#N)C(=O)NC(C)C)o1 | i | ? | i | i | i | i
CCCC(=O)Nc1nc2ccc(OCC)cc2s1 | 6.3µM | i | i | i | i | i
Cc1cccn2c(=O)c3cc(C(=O)NC4CCCCC4)n(C)c3nc12 | i | i | i | 14.1µM | i | ?
COCCCNC(=S)NC(=O)c1ccc(C)cc1 | 6.31µM | i | i | i | i | i
Clc1ccc(Br)cc1-c1nc(-c2ccncc2)no1 | i | ? | 4µM | i | i | i
O=C(O)c1cc(-c2ccc(-c3ccc(F)cc3)o2)nc2ccccc12 | i | ? | i | ? | i | i
O=C(CCS(=O)(=O)c1ccc(Cl)cc1)Nc1nc(-c2ccncc2)cs1 | i | ? | 11µM | i | i | i
O=C(COC(=O)c1ccco1)Nc1cc(S(=O)(=O)N2CCOCC2)ccc1Cl | i | i | i | i | i | nt
Cc1ccc(S(=O)(=O)N2CCOCC2)cc1NC(=O)COC(=O)c1ccco1 | i | nt | i | i | 81 | nt
O=C(c1ccco1)N1CCCC(Nc2ccc3c(c2)OCCO3)C1 (centres undefined) | 8.91µM | ? | i | i | i | i
Nc1ccc2[nH]c(=S)[nH]c2c1 | i | nt | i | i | i | nt
O=C(COc1ccccc1C(=O)OCC(=O)Nc1cccc2ccccc12)Nc1ccc(Br)cc1 | i | nt | nt | nt | nt | nt
COc1ccc(CCC(=O)NCc2nc3cccnc3n2Cc2ccccc2)cc1 | nt | nt | i | nt | nt | nt
Fc1ccccc1-c1ccc(/C=N/Nc2nc3ccccc3[nH]2)o1 | i | 23µM | 11µM | i | i | i
CC1=Nn2c(nc3sc4c(c3c2=O)CCCC4)SC1 | 7.1µM | i | i | i | i | i
C#CCSc1nnc(-c2cccc3ccccc23)o1 | i | nt | 11µM | i | i | nt
CCCCC[C@H](O)/C=C/[C@@H]1[C@@H](C/C=C\CCCC(=O)O)[C@H](O)C[C@H]1O | nt | nt | nt | nt | nt | i
O=C(Cc1cccs1)Nc1nc(-c2ccccc2)cs1 | i | ? | i | i | i | i
CC/C(Cc1ccccc1)=N/NC(=O)CNC(=O)c1ccc(Cl)cc1Cl | i | i | i | ? | i | i
SMILES | BRCA1 expr act | Chronic BCR inh | Nrf2 activator | Integrin act MD | IL2 activator | N370S GC
COc1ccc(N(CC(=O)Nc2cccc(C)c2C)S(=O)(=O)c2c(C)[nH]c(=O)[nH]c2=O)cc1 | i | i | i | i | i | i
COc1ccc(NC(=O)c2cc(C)nc3ccccc23)cc1S(=O)(=O)N1CCOCC1 | i | i | i | i | i | nt
CCN1CCN(Cc2ccc(NC(=O)Nc3ccccc3Cl)cc2)CC1 | ? | i | i | i | i | i
COC(=O)c1ccccc1NC(=O)c1nn(C)c2c1COc1ccccc1-2 | nt | nt | i | nt | nt | nt
CCc1sc(C(=O)Nc2ccc3nc(C)sc3c2)cc1C | 3.16µM | ? | i | i | i | nt
COc1ccc(C(NC(=O)C2CCN(C/C=C/c3ccc(OC(C)=O)c(OC)c3)CC2)c2ccccn2)cc1 (centres undefined) | i | nt | i | nt | i | nt
CCc1cc(=O)[nH]c(SCc2nc(-c3ccccc3)no2)n1 | nt | nt | i | nt | nt | nt
O=C(CCOc1ccccc1F)N1CCN(c2ccccc2O)CC1 | 11.2µM | i | i | i | i | i
CCn1nccc1C(=O)Nc1ccc(Cl)cc1Cl | 10µM | i | i | i | i | i
O=C(CNC(=O)c1ccccc1)N/N=C/c1cccs1 | i | i | i | i | i | i
CCOC(=O)c1ccc(-c2nnc(-c3ccc(Cl)cc3Cl)o2)cc1 | 0.89µM | i | i | i | i | i
Cc1ccc2oc(C(=O)N(C)Cc3ccon3)c(C)c2c1 | 8.91µM | i | i | i | i | i
COc1cccc(OCc2cc(C(=O)N(C)C3CCCCC3)no2)c1 | 11µM | nt | i | i | i | nt
COn1c(-c2ccc(Cl)cc2)nc2ncccc21 | 7.1µM | i | i | i | i | i
O=C(COc1ccc(Br)cc1Br)NC(=O)NC1CCCC1 | 11µM | i | i | i | i | ?
C/C(=C\c1ccc(N)cc1)c1nc2ccccc2[nH]1 | 7.9µM | i | i | i | i | i
Brc1ccccc1-c1nnc(-c2cccnc2)o1 | i | i | 16µM | i | i | i
Cc1cccn2c(=O)c3cc(C(=O)NCCC4=CCCCC4)n(C)c3nc12 | i | i | i | i | i | i
Cc1ccc(S(=O)(=O)CCC(=O)Nc2nc(-c3ccccn3)cs2)cc1 | i | i | 14µM | i | i | nt
CCSc1nnc(NC(=O)c2cccc3ccccc23)s1 | i | i | i | i | i | i
Cc1nc(Nc2ccccc2F)c2oc3ccccc3c2n1 | i | ? | 3.2µM | ? | i | i
O=C(CSc1nnc(-c2cccc(Br)c2)o1)NCC1CCCO1 (centres undefined) | i | nt | i | i | i | nt
CCc1noc(-c2ccc(N3CCCCC3)c([N+](=O)[O-])c2)n1 | 7.08µM | nt | i | nt | nt | nt
Cc1c(-c2nc(-c3ccncc3)no2)cccc1[N+](=O)[O-] | i | i | 11µM | i | i | i
CC(C)CN(C(=O)Cn1nnc(-c2ccc(F)cc2)n1)C1CCS(=O)(=O)C1 (centres undefined) | i | ? | i | i | i | i
SMILES | BRCA1 expr act | Chronic BCR inh | Nrf2 activator | Integrin act MD | IL2 activator | N370S GC
Cc1cc(-c2nc3ncccc3o2)ccc1NC(=O)c1ccc(Cl)cc1 | nt | nt | i | nt | nt | nt
COc1cc(OC)cc(C2=Nn3c(nnc3-c3ccccc3O)SC2)c1 | nt | nt | nt | nt | nt | i
CC(=O)c1sc(NC(=O)c2ccc3c(c2)OCO3)nc1C | 2.51µM | ? | i | i | i | i
CCn1nccc1C(=O)Nc1cc(Cl)ccc1Cl | i | i | i | i | i | i
N#C/C(=C\c1ccc(-c2ccccc2)cc1)c1nc(-c2ccco2)cs1 | i | ? | i | i | 79 | i
Cc1ccc([N+](=O)[O-])cc1-c1ccc(/C=N/NC(=O)CN2CCOCC2)o1 | i | ? | 13µM | i | i | i
CC1CC(C)CN(CC(=O)Nc2ccc3c(c2)OCCO3)C1 (centres undefined) | 13µM | i | i | i | i | i

Compound activity from PubChem BioAssay.
